Assay results reported in PubChem BioAssay (NCATS).
Inconclusive results are not listed. Entries that show only a call come without a potency. Active and inactive are the calls of the source. Calls follow the shape of the dose curve; as a rule, active = well fitted curve in the direction sought with a large enough effect; inconclusive = small, poorly fitted or top-dose-only effect, or another doubt; inactive = no such curve, though single readings can be large; an effect the other way counts as inactive or inconclusive.

What was measured:
[1] = test system: Zika virus NS2B-NS3 protease (linked construct); test: Primary screen NINDS Rhodamine qHTS for Zika virus inhibitors (AID 1347160); also: nearly all actives have a fitted effect of over 55% in size
Method in brief: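 Percent inhibition, normalized to uninhibited and enzyme-free controls, is fitted to a 4-parameter Hill equation. Fluorescence change comes from a 15-min cleavage of 1.5 microM bis-peptide Rhodamine110 substrate by 25 nM linked NS2B-NS3 at room temperature.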

[2] = test system: Zika virus NS2B-NS3 protease (unlinked complex); test: Primary screen GU Rhodamine qHTS for Zika virus inhibitors: Unlinked NS2B-NS3 protease assay (AID 1347159); also: nearly all actives have a fitted effect of over 60% in size
Method in brief: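 Compounds, tested up to 114 microM, were incubated for 15 minutes with 25 nM unlinked NS2B-NS3 protease at pH 8.0. Cleavage of 1.5 microM Rhodamine110 substrate was then followed by fluorescence for 15 minutes.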

[3] = OV-KATE Cancer Cell Toxicity qHTS against the NCATS CANVASS Library (AID 1347345)
Method in brief: (§1)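 Per well, 1000 cells; exposure 72 h with compound at 11 final concentrations; readout CellTiter-Glo luminescence.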

[4] = UWB1.289 Cancer Cell Toxicity qHTS against the NCATS CANVASS Library (AID 1347347); also: series mostly up to about 38 µM; nearly all actives have a fitted effect of over 60% in size
Method in brief: as §1

[5] = OV-SAHO Cancer Cell Toxicity qHTS against the NCATS CANVASS Library (AID 1347348); also: series mostly up to about 38 µM; nearly all actives have a fitted effect of over 55% in size
Method in brief: as §1

[6] = Panc-1005 Cancer Cell Toxicity qHTS against the NCATS CANVASS Library (AID 1347349); also: series mostly up to about 38 µM; nearly all actives have a fitted effect of over 60% in size
Method in brief: as §1

[7] = U-118MG Cancer Cell Toxicity qHTS against the NCATS CANVASS Library (AID 1347351); conditions: outcome: dose series up to 38.3 µM
Method in brief: as §1

C/C=C(/C)C(=O)OC1C2OC2C2(CO2)C2C3OC(=O)C(C)C3CCC12C (stereo not drawn)
Potency [1]: inactive

COc1cc(C(C)=O)ccc1O[C@@H]1O[C@H](CO)[C@@H](O)[C@H](O)[C@H]1O
Potency [2]: inactive
Potency [1]: inactive

CC(=O)O[C@H]1C[C@@]2(C)[C@@H](CC[C@H]3[C@@]4(C)C=CC(=O)[C@@H](C)[C@@H]4[C@H](OC(C)=O)C(=O)[C@@]32C)/C1=C(\CCC=C(C)C)C(=O)O
Potency [2]: inactive
outcome [3]: inactive
outcome [4]: inactive
outcome [5]: inactive
outcome [6]: inactive
outcome [7]: inactive

CC1OC(OC2C(OC3C(O[C@H]4CC[C@@]5(C)C(CC[C@]6(C)C5C(=O)CC5=C7CC(C)(C)CC(O)[C@]7(C)CC[C@]56C)C4(C)C)OC(C(=O)O)C(O)C3O)OCC(O)C2O)C(O)C(O)C1O (stereo partly drawn)
Potency [1]: inactive

CC(O)C(=O)/C=C/C=C/C(=O)OC1C=C2COC(=O)C2(O)C2(C)CCCC(C)(C)C12 (stereo not drawn)
Potency [1]: inactive

COc1ccc(C(=O)OC2C3C=COC(OC4OC(CO)C(O)C(O)C4O)C3C3(CO)OC23)cc1OC (stereo not drawn)
Potency [1]: inactive

OC[C@@]1(O)CO[C@H](OC[C@H]2O[C@@H](OCCc3ccccc3)[C@H](O)[C@@H](O)[C@@H]2O)[C@@H]1O
Potency [2]: inactive
Potency [1]: inactive

COc1ccc(-n2c(=O)[nH]c3cc(C(=O)NCc4ccc(Cl)cc4)sc3c2=O)nc1OC
Potency [1]: inactive

O=C(O)CC(CCc1ccccc1)OC1OC(CO)C(O)C(O)C1O (stereo not drawn)
Potency [1]: inactive

CC1(C)C[C@@H]2[C@H](C1)[C@@]1(C)C[C@]13C(O)OC[C@]3(O)[C@H]2O (stereo partly drawn)
Potency [1]: inactive

CC(C/C=C/C(C)(C)O)C1CCC(C)(O)C(O)C1 (stereo not drawn)
Potency [1]: inactive
